Sampled rows, rich in hits. Any-hit rate of the full collection: about 4.1%.
MPTP block: mitochondrial permeability transition pore inhibitors, primary screen, biochemical, isolated mouse mitochondria, absorbance; Ca2+ swelling absorbance, 30 min; inhibition, % at 10 µM; 360,000 compounds, 1.4% hits;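 active means inhibition of 50% or more, scaled per plate between neutral and stimulator controls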;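 further: 0% = DMSO wells given calcium and 100% = 1 mM EGTA wells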
beta cell repl: inducers of MIN6 beta-cell proliferation, primary screen, ATP luminescence, uHTS. MIN6 cells proliferation, ATPlite luminescence, 48 h; cells starved in 0.2% serum; 100% = growth in 10% serum. proliferation, % at 10 µM. 330,000 compounds, 0.29% hits. AID 2380, 2010;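 active means compounds whose signal lies at least 3.5 SD above the mean of all wells on their plate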;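 further: 0% = DMSO-treated cells in low-serum medium and 100% = 10% serum control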
FAS-TE inh: FAS thioesterase domain inhibitors, primary screen, biochemical, fluorescence intensity, uHTS; Fatty acid synthase (Homo sapiens), P49327; recombinant FAS-TE, OMFH fluorogenic substrate, fluorescence endpoint; inhibition, % at 15 µM; 360,000 compounds, 0.67% hits; AID 602261, 2012;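 active means compounds whose normalised, plate-corrected inhibition of enzyme fluorescence in the single-dose primary screen is 50% or more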;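 further: 0% = DMSO with enzyme and 100% = substrate without enzyme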
GRIN3A LBD mod: binders of NR3A ligand-binding domain, primary screen, biophysical, differential scanning fluorimetry, uHTS; Glutamate receptor ionotropic, NMDA 3A (GRIN3A) ligand-binding domain; NR3A LBD differential scanning fluorimetry, Tm shift; 0% = protein alone, 100% = glycine-bound protein; Tm shift relative to glycine control, % at 25 µM; 340,000 compounds, 2.5% hits;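 active means melting temperature shift of at least 10% of the positive control shift, at one fixed dose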
pCIP destab: p/CIP-EGFP fusion destabilizers, primary screen, fluorescence, F442A cells | 16 h | decrease of EGFP signal, % at 10 µM | Q05BA5 | AID 1984, 2009 | 290,000 compounds, 0.01% hits;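 active means EGFP signal decrease of at least 30% at 10 µM or well 3 SD below plate mean, unless failing retest; inactive means the rest, including hits failing retest or dose response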
Starred values were filed as active, the others as inactive; x = no result shown.

SMILES	MPTP block	beta cell repl	FAS-TE inh	GRIN3A LBD mod	pCIP destab
N/C(=N\OC(=O)c1ccccc1Br)c1ccc([N+](=O)[O-])cc1	0	-4	16	11*	-18
COc1cccc(NC(=O)COC(=O)c2c3c(nc4ccccc24)CCC(C)C3)c1 (stereo unspecified)	7	-6	20	19*	5
CC(C)(C)c1ccc(COC(=O)Nc2ccc(F)cc2)cc1	4	-2	-6	0	-7
CC(NC(=O)COC(=O)c1ccc2c(c1)S(=O)(=O)N=C1CCCCCN12)C12CC3CC(CC(C3)C1)C2 (stereo unspecified)	2	0	-7	18*	-5
O=C(Oc1ccc2ccccc2c1)c1ccccc1	0	-2	28	19*	-3
COc1cccc(Nc2nc(-c3cccc(N4C(=O)c5ccccc5C4=O)c3)cs2)c1	2	-4	16	33*	-82
Nc1nc2nonc2nc1N1CCCCC1	0	0	-10	15*	-1
CC(=O)NNc1nc(-c2ccc(NC(C)=O)cc2)cs1	1	-2	-9	0	-10
COc1ccc(CN2CCN(Cc3c[nH]c4ccccc34)CC2CCO)cc1C (stereo unspecified)	1	-5	-2	-1	-8
O=C(Nc1cccc(NC(=O)c2cccs2)c1)c1ccc(Br)o1	1	-4	5	16*	8
CN(C)CCNC(=O)c1cccc(-c2cccc3nncn23)c1	-1	x	-11	x	x
CC(=O)Nc1cc(-c2ccc(S(C)(=O)=O)cc2)cn2c(-c3ccc(F)c(Cl)c3)cnc12	0	x	36	x	x
COc1ccccc1NS(=O)(=O)c1ccc(NC(=O)N2CCCCC2)cc1	0	8	-4	13*	2
COc1cccc(C(=O)N=c2sc3c(C)ccc(OC)c3n2C)c1	0	5	-3	12*	-7
COc1ccc(C(=O)c2c(N)sc3c2CCN(C(=O)OC(C)(C)C)C3)cc1	5	-4	-18	13*	-4
O=C(C[C@H]1C=C[C@@H](NC(=O)Cc2cccnc2)[C@@H](CO)O1)NCc1ccc2c(c1)OCO2	1	x	x	x	x
CC(C)OC(=O)Nc1ccc(-c2ccc(NC(=O)OC(C)C)cc2Cl)c(Cl)c1	1	0	-8	3	-6
O=S(=O)(c1ccccc1)n1cc(-c2cccc3nccn23)c2ccccc21	1	x	7	x	x
O=C(Nc1ccon1)c1ccc(OC2CCCC2)cc1	9	-5	-1	23*	-10
O=C(CCC(=O)c1ccc(F)cc1)Nc1cccc(S(=O)(=O)Nc2cccc(Cl)c2)c1	13	0	22	28*	-14
O=C(Nc1ccc(C(=O)NN2C(=O)c3ccccc3C2=O)cc1)c1ccccc1	1	-2	-3	24*	5
CCCCC(=O)Nc1ccc(C(=O)Nc2ccc(S(=O)(=O)N3CCCC3)cc2)cc1	0	0	-15	31*	1
O=C(Nc1nc(-c2ccc(Cl)s2)cs1)c1ccccc1	3	-3	32	15*	-12
C[n+]1ccc(/C=C/c2ccccc2O)c2ccccc21	0	-1	-3	-1	1
C=C(CN(C)C)C(=O)c1cc(C)ccc1C	-2	x	-8	11*	x
SMILES	MPTP block	beta cell repl	FAS-TE inh	GRIN3A LBD mod	pCIP destab
N#CCCN(C(=O)COC(=O)CCc1c[nH]c2ccccc12)c1ccccc1	0	1	-4	-1	x
COc1ccc(C(=O)NC(=S)Nc2cccc(NC(=O)c3ccco3)c2)cc1[N+](=O)[O-]	2	0	-4	12*	-2
O=C(Cc1ccccc1)Nc1ccc(-c2nnc(-c3ccco3)o2)cc1	0	0	-5	-17	-10
CCN1CCN(c2nc(Nc3cccc(OC)c3)nc(N)c2[N+](=O)[O-])CC1	2	2	-2	2	5
Cc1nc(Nc2ccc(S(N)(=O)=O)cc2)sc1-c1ccccc1	2	0	12	16*	0
C/C(=N\Nc1cccc([N+](=O)[O-])c1)c1ccccc1O	1	-4	31	31*	10
